# Calls of active or inactive are those of the source.
# Columns and labels:
# Albumin (Bos taurus) = Albumin (Bos taurus) (UniProt P02769); experiment: bovine serum albumin binders on microarray, profiling panel, artefact control for SMM control protein annotation, biochemical, small-molecule microarray, Alexa647 label, 635/667 nm fluorescence (AID 1118); conditions: BSA-A647 binding, fluorescence 635 nm, higher = more signal;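 further: score merges 667 nm emission intensity and signal-to-noise per printed compound spot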
# Chain of Albumin (Bos taurus) (P02769 whole entry, looked up): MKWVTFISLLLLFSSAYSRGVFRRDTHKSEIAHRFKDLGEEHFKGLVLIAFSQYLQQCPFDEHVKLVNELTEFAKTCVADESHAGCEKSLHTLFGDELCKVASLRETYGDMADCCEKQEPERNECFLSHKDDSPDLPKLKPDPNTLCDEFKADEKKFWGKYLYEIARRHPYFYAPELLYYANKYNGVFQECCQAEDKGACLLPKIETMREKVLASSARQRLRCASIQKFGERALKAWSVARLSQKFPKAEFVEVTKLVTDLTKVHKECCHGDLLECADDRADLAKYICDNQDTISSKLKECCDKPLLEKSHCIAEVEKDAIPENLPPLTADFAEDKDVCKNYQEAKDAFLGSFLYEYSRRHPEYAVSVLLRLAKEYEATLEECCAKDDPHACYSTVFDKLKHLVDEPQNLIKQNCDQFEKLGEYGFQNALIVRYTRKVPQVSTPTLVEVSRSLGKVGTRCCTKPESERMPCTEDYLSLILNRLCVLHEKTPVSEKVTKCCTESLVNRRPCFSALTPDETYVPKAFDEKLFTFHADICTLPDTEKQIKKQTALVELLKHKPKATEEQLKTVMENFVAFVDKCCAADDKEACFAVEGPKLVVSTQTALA
# [1] = small-molecule microarray binders of probe aXIP, primary screen, biochemical, NeuroSMM set, 635/667 nm fluorescence (AID 1119); conditions: higher = more signal, called active from +8 up or from −8 down;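 further: probe is the protein aXip251-270 applied at 1 µg/mL to compound-printed slides; binding of probe to printed compounds measured as 667 nm fluorescence plus signal to noise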
# [2] = small-molecule binders of probe aNOTCH3, primary screen, biochemical, small-molecule microarray, 635/667 nm fluorescence (AID 1120); conditions: higher = more signal;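 further: probe is a biotin-tagged antibody raised against NOTCH3 rather than NOTCH3 protein; score merges spot fluorescence near 667 nm with spot signal to noise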
# [3] = small-molecule binders of probe aNOTCH2, primary screen, biochemical, small-molecule microarray, 635/667 nm fluorescence (AID 1121); conditions: higher = more signal;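 further: score merges feature fluorescence read at 667 nm with its signal to noise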
# [4] = molecular target: Carbonic anhydrase 2 (Homo sapiens) (UniProt P00918); experiment: CAII small-molecule binders, profiling panel, biochemical, small-molecule microarray, Alexa647-labelled CAII (AID 1122); conditions: CAII-A647 binding fluorescence, higher = more signal
# [5] = COS7 lysate on small-molecule microarray, probe aHis, 635 nm (AID 1123); conditions: COS7 cell lysate, fluorescence, higher = more signal;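 further: z-score combines 667nm fluorescence intensity with signal-to-noise per printed compound spot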
# [6] = compound binding in COS7 lysate, probe aLAP1, primary screen, cell lysate, small-molecule microarray (AID 1124); conditions: probe aLAP1, fluorescence, higher = more signal;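 further: lysate comes from COS7 cells expressing LAP1 and is applied at 0.3 µg/mL; score merges spot fluorescence near 667 nm with signal-to-noise over triplicate slides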
# Sam68 (KHDRBS1) = experiment: Sam68 small-molecule binders, primary screen, biochemical, small-molecule microarray, 635 nm fluorescence (AID 1125); conditions: small-molecule microarray binding, higher = more signal;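 further: score merges 667 nm channel intensity with signal to noise over triplicate slides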
# [7] = tested on: Chordin-like protein 2 (CHRDL2); experiment: CHRDL2 small-molecule binders, primary screen, biochemical, small-molecule microarray, 635 nm fluorescence (AID 1126); conditions: small-molecule microarray binding, fluorescence 635 nm; higher = more signal;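 further: printed compound slides probed with Chrdl2 protein at 4 µg/mL for 1 h at 4 C; score merges 667 nm emission intensity with signal to noise over three replicate slides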
# [8] = molecular target: Concanavalin-A (Canavalia ensiformis) (UniProt P02866); experiment: ConA small-molecule binders, primary screen, artefact control for SMM control protein annotation, biochemical, small-molecule microarray, Alexa647 label, 635 nm (AID 1127); conditions: ConA-A647 binding fluorescence, higher = more signal;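 further: z combines 667 nm emission intensity with signal-to-noise across three replicate slides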
# Chain of Concanavalin-A (Canavalia ensiformis) (P02866 whole entry, looked up): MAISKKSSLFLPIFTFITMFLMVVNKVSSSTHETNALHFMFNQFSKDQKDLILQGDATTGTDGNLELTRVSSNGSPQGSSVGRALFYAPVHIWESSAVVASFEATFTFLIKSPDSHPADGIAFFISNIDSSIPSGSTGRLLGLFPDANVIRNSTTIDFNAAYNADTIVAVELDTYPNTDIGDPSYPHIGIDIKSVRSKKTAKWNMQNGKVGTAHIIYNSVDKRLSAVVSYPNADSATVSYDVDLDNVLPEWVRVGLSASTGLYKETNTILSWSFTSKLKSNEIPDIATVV
# [9] = anti-His antibody binders, primary screen, artefact control for SMM control protein annotation, biochemical, small-molecule microarray, 635 nm fluorescence (AID 1128); conditions: anti-His Alexa647 antibody binding, higher = more signal;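 further: score merges feature fluorescence with signal-to-noise for each printed compound spot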
# [10] = tested on: Human papillomavirus type 1a E7 protein (residues 1-88); experiment: HPV1a E7 small-molecule binders, primary screen, biochemical, small-molecule microarray, residues 1-88, 635 nm (AID 1129); conditions: small-molecule microarray binding, fluorescence 635 nm; higher = more signal
# [11] = molecular target: Focal adhesion kinase 1 (Homo sapiens) (UniProt Q05397); experiment: small-molecule microarray binders of FAK, primary screen, biochemical, 635/667 nm fluorescence, BSA, DTT (AID 1130); conditions: PTK2 binding, 635 nm fluorescence, higher = more signal;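 further: composite of spot emission at 667 nm and signal to noise over triplicate slides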
# Chain of Focal adhesion kinase 1 (Homo sapiens) (Q05397 whole entry, looked up): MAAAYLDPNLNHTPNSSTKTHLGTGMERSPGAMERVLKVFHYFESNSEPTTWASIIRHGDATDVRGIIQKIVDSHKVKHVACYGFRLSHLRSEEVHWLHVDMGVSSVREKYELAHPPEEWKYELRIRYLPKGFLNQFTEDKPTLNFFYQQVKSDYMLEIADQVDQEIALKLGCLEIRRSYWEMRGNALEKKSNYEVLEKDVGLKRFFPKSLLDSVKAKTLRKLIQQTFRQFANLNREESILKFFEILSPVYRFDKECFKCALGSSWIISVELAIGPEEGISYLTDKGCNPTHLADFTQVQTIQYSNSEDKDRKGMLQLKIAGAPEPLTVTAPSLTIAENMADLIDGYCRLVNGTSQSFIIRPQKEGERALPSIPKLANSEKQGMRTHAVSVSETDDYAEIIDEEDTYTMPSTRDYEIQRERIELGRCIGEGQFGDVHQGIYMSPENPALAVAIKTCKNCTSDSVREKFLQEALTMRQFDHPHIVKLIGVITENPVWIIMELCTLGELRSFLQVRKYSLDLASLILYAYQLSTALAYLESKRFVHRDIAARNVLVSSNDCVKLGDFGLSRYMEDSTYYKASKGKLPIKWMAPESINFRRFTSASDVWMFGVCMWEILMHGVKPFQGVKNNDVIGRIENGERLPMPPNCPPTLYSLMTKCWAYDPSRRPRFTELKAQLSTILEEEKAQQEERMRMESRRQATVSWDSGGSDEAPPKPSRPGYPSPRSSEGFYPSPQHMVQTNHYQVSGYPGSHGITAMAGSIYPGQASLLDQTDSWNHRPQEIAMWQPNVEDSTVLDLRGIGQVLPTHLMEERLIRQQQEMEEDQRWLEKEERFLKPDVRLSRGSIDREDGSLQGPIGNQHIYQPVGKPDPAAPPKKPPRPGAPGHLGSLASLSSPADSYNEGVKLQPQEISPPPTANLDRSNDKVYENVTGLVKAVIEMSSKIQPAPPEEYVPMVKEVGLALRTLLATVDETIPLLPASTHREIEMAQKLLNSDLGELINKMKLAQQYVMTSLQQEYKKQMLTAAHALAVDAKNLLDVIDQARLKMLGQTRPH
# [12] = tested on: Fibrinogen (Alexa647-labelled); experiment: fibrinogen binders on compound microarrays, profiling panel, artefact control for SMM control-protein annotation, biochemical, small-molecule microarray, 635/667 nm fluorescence (AID 1131); conditions: fibrinogen-A647 binding fluorescence, higher = more signal;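 further: z-score merges 667 nm fluorescence with per-spot signal-to-noise over triplicate slides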
# [13] = molecular target: Follistatin (Homo sapiens) (UniProt P19883); experiment: follistatin binders on small-molecule microarrays, primary screen, biochemical, small-molecule microarray, 635/667 nm fluorescence (AID 1132); conditions: FST binding, 635 nm fluorescence, higher = more signal
# Chain of Follistatin (Homo sapiens) (P19883 whole entry, looked up): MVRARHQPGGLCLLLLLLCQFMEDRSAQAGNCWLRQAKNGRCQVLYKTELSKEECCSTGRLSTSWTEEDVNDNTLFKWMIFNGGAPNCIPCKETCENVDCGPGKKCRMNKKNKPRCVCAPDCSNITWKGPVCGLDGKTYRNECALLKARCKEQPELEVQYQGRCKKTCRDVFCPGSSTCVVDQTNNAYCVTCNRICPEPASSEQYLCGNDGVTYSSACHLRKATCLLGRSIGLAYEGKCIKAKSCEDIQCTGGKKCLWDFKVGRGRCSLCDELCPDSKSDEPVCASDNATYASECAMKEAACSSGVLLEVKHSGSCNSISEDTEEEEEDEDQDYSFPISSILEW
# [14] = molecular target: Fibroblast growth factor 2 (Homo sapiens) (UniProt P09038); experiment: FGF2 binders on small-molecule microarrays, primary screen, biochemical, small-molecule microarray, 635/667 nm fluorescence (AID 1133); conditions: small-molecule microarray binding, FGF2, fluorescence 635/667; higher = more signal
# Chain of Fibroblast growth factor 2 (Homo sapiens) (P09038 whole entry, looked up): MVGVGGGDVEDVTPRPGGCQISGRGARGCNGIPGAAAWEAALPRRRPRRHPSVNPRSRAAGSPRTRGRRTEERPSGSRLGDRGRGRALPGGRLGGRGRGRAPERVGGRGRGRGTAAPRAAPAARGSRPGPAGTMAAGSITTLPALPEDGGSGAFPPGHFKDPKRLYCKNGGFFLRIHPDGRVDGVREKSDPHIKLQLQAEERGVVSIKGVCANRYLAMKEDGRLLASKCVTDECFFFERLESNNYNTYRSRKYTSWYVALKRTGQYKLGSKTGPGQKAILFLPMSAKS
# [15] = mitochondrial membrane potential change in A549 cells, profiling panel, cell-based, JC-1 fluorescence, basal, 24 h, 100 nL (AID 1138); conditions: higher = more signal;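 further: A549 lung adenocarcinoma cells under basal conditions with no added stimulus; test concentration not given here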
# Lefty1 = Lefty1 binders on small-molecule microarrays, primary screen, biochemical, small-molecule microarray, 635/667 nm fluorescence (AID 1139); conditions: small-molecule microarray binding, fluorescence 635/667; higher = more signal
# [16] = tested on: wheat germ agglutinin (Triticum aestivum), Alexa647-labelled; experiment: wheat germ agglutinin binders on compound microarrays, profiling panel, artefact control for SMM control-protein annotation, biochemical, small-molecule microarray, 635/667 nm fluorescence (AID 1140); conditions: WGA-A647 binding, 635 nm fluorescence, higher = more signal;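 further: score merges 667 nm feature emission with signal to noise over triplicate slides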
# [17] = molecular target: Luciferin 4-monooxygenase (Photinus pyralis) (UniProt P08659); experiment: firefly luciferase enzyme inhibitors, primary screen, biochemical, luminescence, purified enzyme, 2006 set (AID 1141); conditions: SteadyGlo luminescence, 30 min, higher = more signal, called active from +8 up or from −8 down;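 further: cell-free assay with purified firefly luciferase at 100 ng per well in PBS; test concentration not given here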
# Chain of Luciferin 4-monooxygenase (Photinus pyralis) (P08659 whole entry, looked up): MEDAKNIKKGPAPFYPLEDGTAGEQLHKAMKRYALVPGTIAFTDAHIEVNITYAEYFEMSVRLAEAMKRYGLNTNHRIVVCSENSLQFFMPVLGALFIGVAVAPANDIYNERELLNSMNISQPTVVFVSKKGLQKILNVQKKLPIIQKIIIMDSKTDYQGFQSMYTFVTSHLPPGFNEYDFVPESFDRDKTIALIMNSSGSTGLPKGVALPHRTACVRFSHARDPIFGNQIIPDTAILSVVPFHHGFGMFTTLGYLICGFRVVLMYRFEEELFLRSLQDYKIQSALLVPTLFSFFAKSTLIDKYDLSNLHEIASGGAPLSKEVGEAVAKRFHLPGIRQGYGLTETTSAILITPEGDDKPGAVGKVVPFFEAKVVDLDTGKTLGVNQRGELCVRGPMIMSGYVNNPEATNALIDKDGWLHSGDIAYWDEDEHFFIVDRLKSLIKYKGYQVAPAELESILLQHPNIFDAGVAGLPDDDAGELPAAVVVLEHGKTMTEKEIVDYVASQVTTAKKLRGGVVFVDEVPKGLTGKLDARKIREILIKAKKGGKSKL
Structure (SMILES),composite z-score (Albumin (Bos taurus)),composite Z-score [1],composite z-score [2],composite z-score [3],composite z-score [4],composite z-score [5],composite z-score [6],composite z-score (Sam68 (KHDRBS1)),composite z-score [7],composite z-score [8],composite z-score [9],composite z-score [10],composite z-score [11],composite z-score [12],composite z-score [13],composite z-score [14],z-score [15],composite z-score (Lefty1),composite z-score [16],z-score [17]
CCCNC(=O)OC[C@H]1O[C@H](CCON=C[C@@H](NS(=O)(=O)c2ccc(C)cc2)[C@H](C)C=CCC(=O)OC)C=C[C@@H]1Oc1ccc(OC)cc1,-0.413,-0.385 (inactive),0.0961,-0.0158,-0.437,-0.192,-0.0407,0.0713,0.16,-1.46,-0.114,0.136,0.459,0.0865,-0.0546,-0.102,0.188,0.0275,0.391,-0.21 (inactive)
CC[C@@H](c1ccccc1)n1c(=O)n2n(c1=O)[C@H]1[C@H](O)[C@@H]3O[C@@H]3C(=NOCc3ccccc3)[C@H]1CC2,0.536,-0.558 (inactive),0.0306,-0.203,0.178,0.423,-0.502,0.0843,0.283,0.966,0.274,0.0875,-0.207,0.931,0.598,0.373,-1.14,0.65,0.676,0.0145 (inactive)
CO[C@@H]1C=CCC(=O)N[C@@H](C)C(=O)OC[C@@H](OC)[C@H](C)C=CCC(=O)OC[C@H]1C,-1.01,0.914 (inactive),-0.0967,-0.123,-0.689,-1.2,0.0645,0.451,1.49,-1.09,0.207,-0.724,-0.397,-0.556,1.39,0.615,1.04,1.59,-0.87,-0.461 (inactive)
CCOC(=O)[C@H](CC(C)C)NC(=O)CCC1CC(OC(=O)NCCc2ccc(F)cc2)CC2(CCCC(COC(=O)NCc3cccc(C(F)(F)F)c3)O2)O1 (stereo not given in full),0.386,1.35 (inactive),-0.0003,-0.117,0.475,0.953,-0.0042,1.21,0.273,0.542,0.167,1.15,0.155,0.619,0.579,0.987,-0.208,0.549,0.296,0.507 (inactive)
CO[C@@H](C(C)C)[C@@H](C)C1OC(=O)CC1O (stereo not given in full),-0.145,0.0923 (inactive),-0.159,-0.166,-0.169,-0.18,-0.542,-0.22,-0.598,-0.347,-0.647,-0.579,0.0539,-1.29,-0.989,-0.278,0.000179,-0.633,-0.282,0.159 (inactive)
CCOC(=O)[C@H](Cc1ccccc1)NC(=O)CCC1CC(OC(=O)NCc2ccc3c(c2)OCO3)CC2(CCCC(COC(=O)NCCOC)O2)O1 (stereo not given in full),-0.756,0.0786 (inactive),0.163,-0.0785,0.134,0.577,-0.172,1.3,0.379,1.06,0.431,1.14,-0.341,0.69,0.808,0.455,-0.599,1.26,0.581,0.724 (inactive)
O=C(NN=C1C[C@@H](O)[C@@H](O)[C@@H]2[C@@H]3C(=O)N(Cc4ccc5c(c4)OCO5)C(=O)[C@@H]3CC[C@@H]12)OCc1ccccc1,0.544,0.536 (inactive),-0.0377,-0.0817,-0.141,-0.357,0.0507,-0.449,-0.0473,-0.0653,0.921,0.0191,0.28,0.057,-0.137,-0.0806,-0.734,-0.257,0.227,1.02 (inactive)
CCOC(=O)[C@H](Cc1ccccc1)NC(=O)CCC1CC(OC(=O)NCc2ccc3c(c2)OCO3)CC2(CCCC(COC(=O)NCCc3ccc(Cl)cc3)O2)O1 (stereo not given in full),0.581,0.264 (inactive),0.0591,-0.125,0.151,0.454,0.0158,1.3,0.43,0.814,0.0231,0.908,0.762,0.755,0.749,0.303,0.05,1.03,0.335,-0.144 (inactive)
CC(C)(C)N1C(=O)[C@H]2[C@H]3[C@H](O)[C@H](O)CC(=NOC[C@@H](O)COCc4ccco4)[C@H]3CC[C@H]2C1=O,0.383,-0.0443 (inactive),-0.128,-0.117,0.282,0.327,0.72,0.396,0.479,0.315,0.606,0.237,-0.136,0.0824,-0.22,0.249,0.0624,-0.0429,0.495,-0.011 (inactive)
CC(CCC(=O)OC[C@H]1O[C@H](C#Cc2ccccc2)C=C[C@@H]1Oc1ccc(C)cc1)=NO[C@@H](C)c1cc(-c2c(C)cc(C)cc2C)no1,0.363,-0.61 (inactive),-0.272,-0.14,-0.0955,0.0007,0.173,-0.42,-0.872,-0.214,0.888,-1.49,-0.0556,0.709,-0.921,-0.977,-0.00541,-0.589,0.848,0.0957 (inactive)
CCN1C(=O)[C@H]2[C@H]3[C@H](O)[C@H](O)CC(=NOC[C@@H](O)COCc4ccco4)[C@H]3CC[C@H]2C1=O,0.532,0.525 (inactive),-0.18,-0.16,0.093,-0.303,0.0965,0.971,1.5,-1.26,-1.13,-0.516,0.0699,-0.554,1.39,1.66,0.0801,1.55,-0.976,-0.941 (inactive)

# Reference: PubChem BioAssay
